Test results: PubChem BioAssay (NCI)
Compounds without any hit were thinned out: in the full panel of roughly 83,000, 20% have a hit.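 Assay: single dose, 48 h. Readout: percent growth (0 = no net growth; negative = cell death). Active: <10.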 Calls of active or inactive are those of the source.

Tests used:
Assay in all cases: NCI-60 one-dose screen, 48 h (100 = growth as untreated, 0 = no growth, -100 = all killed)
Conditions in all cases: 10 µM
T-47D breast = system: T-47D breast
BT-549 breast = system: BT-549 breast
MDA-MB-435 melanoma = system: MDA-MB-435 melanoma
SW-620 colon = system: SW-620 colon
MCF7 breast = system: MCF7 breast
HCT-116 colon = system: HCT-116 colon
HCC-2998 colon = system: HCC-2998 colon
KM12 colon = system: KM12 colon

Measured: growth

Cc1ccc(S(=O)(=O)N/N=C2\CCCc3ccccc32)cc1
inactive: T-47D breast 94% | BT-549 breast 115% | MDA-MB-435 melanoma 101% | SW-620 colon 101% | MCF7 breast 92.1% | HCT-116 colon 114% | HCC-2998 colon 108% | KM12 colon 111%

C[C@]12CC[C@@H]3c4ccc(O)cc4CC[C@H]3[C@@H]1CC[C@@H]2NS(=O)(=O)c1ccc(C(F)(F)F)cc1
active: MCF7 breast 2.42%
inactive: T-47D breast 25% | BT-549 breast 59% | MDA-MB-435 melanoma 22.3% | SW-620 colon 69.7% | HCT-116 colon 18.5% | HCC-2998 colon 60.4% | KM12 colon 47.5%

S=C(SSC(=S)N(c1ccccc1)c1ccccc1)N(c1ccccc1)c1ccccc1
inactive: T-47D breast 97.3% | BT-549 breast 109% | MDA-MB-435 melanoma 104% | SW-620 colon 108% | MCF7 breast 98.8% | HCT-116 colon 100% | HCC-2998 colon 101% | KM12 colon 98.1%

Clc1nc2ccc(Br)cc2cc1-c1nc2ccccc2[nH]1
inactive: T-47D breast 104% | BT-549 breast 85.9% | MDA-MB-435 melanoma 102% | SW-620 colon 89.7% | MCF7 breast 42.5% | HCT-116 colon 77.8% | HCC-2998 colon 108% | KM12 colon 90.7%

Cc1c2cnccc2c(C)c2c1oc1ccccc12
inactive: T-47D breast 77.5% | BT-549 breast 80.9% | MDA-MB-435 melanoma 91.6% | SW-620 colon 64.1% | MCF7 breast 43.7% | HCT-116 colon 45% | HCC-2998 colon 84.9% | KM12 colon 81.7%

COc1ccc(CCN2CCC(Nc3nc4ccccc4n3Cc3ccc(F)cc3)CC2)cc1
inactive: BT-549 breast 31.9% | KM12 colon 17.7%
active: T-47D breast -3.86% | MDA-MB-435 melanoma -91.7% | SW-620 colon -54.8% | MCF7 breast -53.6% | HCT-116 colon -39.4% | HCC-2998 colon -84.6%

CC1C(=NC(=O)c2cnccn2)C(C)C(c2ccc(Cl)cc2)NC1c1ccncc1 (stereo not given)
inactive: T-47D breast 78% | BT-549 breast 95.4% | MDA-MB-435 melanoma 96.9% | SW-620 colon 111% | MCF7 breast 91.3% | HCT-116 colon 73.6% | HCC-2998 colon 115% | KM12 colon 95.8%

CCC(C)[C@H](NC(C)=O)C(=O)N[C@@H](CCCNC(=N)N)C(=O)N[C@@H](CCCCN)C(=O)N[C@@H](CC1CCC(O)CC1)C(=O)NC(C(=O)N[C@@H](CCSC)C(=O)N[C@@H](CCCNC(=N)N)C(=O)N[C@@]1(C)CCC/C=C\CCC[C@@](C)(C(=O)NC(C(=O)N[C@@H](CCC(=O)O)C(=O)N[C@@H](CC(C)C)C(=O)N[C@H](C(=O)N[C@@H](CCC(=O)O)C(N)=O)C(C)C)[C@@H](C)O)NC(=O)[C@H](CCC(N)=O)NC(=O)[C@H](CC(C)C)NC(=O)[C@H](CC(C)C)NC1=O)[C@@H](C)O (stereo not given in full)
inactive: T-47D breast 78.9% | BT-549 breast 117% | MDA-MB-435 melanoma 105% | SW-620 colon 90.4% | MCF7 breast 102% | HCT-116 colon 89.1% | HCC-2998 colon 103% | KM12 colon 96.9%

COc1ccc2c(c1)C(=O)/C(=C/c1ncc([N+](=O)[O-])n1C)O2
active: BT-549 breast -18.7% | MDA-MB-435 melanoma -63.2% | SW-620 colon -41% | MCF7 breast 5.2% | HCT-116 colon -10.7% | HCC-2998 colon -64.1% | KM12 colon -36.3%
inactive: T-47D breast 92%

C[C@@H](C[C@H](CCO)c1ccccc1)c1ccc2ccccc2c1
active: T-47D breast -58.3% | BT-549 breast -86.1% | MDA-MB-435 melanoma -75.3% | SW-620 colon -26.5% | MCF7 breast -63% | HCT-116 colon -94.3% | HCC-2998 colon -82.9% | KM12 colon -42.3%

COc1cc(-c2csc(NC(=O)Nc3ccc(Cl)c(C(F)(F)F)c3)n2)cc(OC)c1OC
inactive: SW-620 colon 18.1% | HCC-2998 colon 21.4%
active: T-47D breast -9.38% | BT-549 breast -13% | MDA-MB-435 melanoma -7.7% | MCF7 breast -9.68% | HCT-116 colon -19.6% | KM12 colon 9.25%

CC[N+](CC)=c1ccc2nc3c(cc(NCc4ccccc4)c4ccccc43)oc-2c1
active: T-47D breast -55.9% | MDA-MB-435 melanoma -98.9% | SW-620 colon -82.5% | MCF7 breast -82.2% | HCT-116 colon -35.6% | HCC-2998 colon -94.8% | KM12 colon -88.6%
inactive: BT-549 breast 39.4%

COc1cc(-c2nn(-c3cccc(NC(=O)NCCNS(=O)(=O)c4ccc(Cl)cc4)c3)cc2-c2ccncc2)ccc1Cl
active: BT-549 breast -11.6% | MDA-MB-435 melanoma 2.25% | MCF7 breast 4.85% | HCT-116 colon 0.871% | HCC-2998 colon -9.49% | KM12 colon 7.63%
inactive: T-47D breast 23.8% | SW-620 colon 18.9%

O=S(=O)(Oc1ccc(-c2ccc3sccc3c2)cc1)c1ccc(F)cc1
inactive: T-47D breast 96% | BT-549 breast 102% | MDA-MB-435 melanoma 93.5% | SW-620 colon 93.5% | MCF7 breast 84.8% | HCT-116 colon 102% | HCC-2998 colon 86.8% | KM12 colon 104%

NC1=NC(c2ccc(Cl)cc2)C2=C(N1)/C(=C/c1ccc(Cl)cc1)CCC2 (stereo not given)
active: MDA-MB-435 melanoma -0.458% | HCT-116 colon -72.1% | HCC-2998 colon -31.1% | KM12 colon 2.3%
inactive: T-47D breast 102% | BT-549 breast 79% | SW-620 colon 18.9% | MCF7 breast 33.2%
